Measurements: PubChem BioAssay (Tox21)
Records with an inconclusive call do not appear. Calls of active or inactive are those of the source. Calls come from the whole dose curve; as a rule, active = well fitted inhibition curve with a large enough effect in the signal ratio in the repeat runs, with a control signal flat; inconclusive = weak or mixed curves, or effect the other way; inactive = flat fitted curve, though single readings scatter; the % refers to the signal ratio.
% is set by controls: 0 for no effect and ±100 for the full control effect.

Each compound was assayed against D(2) dopamine receptor (Homo sapiens) (UniProt P14416) (assay: Dopamine D2 receptor (DRD2) small molecule antagonists, cell-based qHTS assay (AID 1963595)). Details: HEK293-DRD2 cAMP HTRF antagonist mode; series mostly up to 92.4 µM; activity change, negative = inhibition: at the top concentration.
Sequence of D(2) dopamine receptor (Homo sapiens) (P14416 whole entry, looked up): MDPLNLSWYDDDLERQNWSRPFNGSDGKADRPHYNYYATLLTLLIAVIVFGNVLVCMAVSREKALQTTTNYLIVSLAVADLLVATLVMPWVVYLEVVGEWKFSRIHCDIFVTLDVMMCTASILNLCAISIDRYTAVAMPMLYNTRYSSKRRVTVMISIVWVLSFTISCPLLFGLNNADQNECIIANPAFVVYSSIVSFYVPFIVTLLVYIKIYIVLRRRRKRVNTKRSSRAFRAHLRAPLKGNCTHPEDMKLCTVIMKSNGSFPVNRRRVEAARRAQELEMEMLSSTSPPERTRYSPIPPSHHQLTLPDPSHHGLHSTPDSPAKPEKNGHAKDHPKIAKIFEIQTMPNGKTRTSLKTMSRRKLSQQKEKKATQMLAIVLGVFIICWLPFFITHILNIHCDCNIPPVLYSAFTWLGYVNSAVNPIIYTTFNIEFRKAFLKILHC
From the text: National Center for Advancing Translational Sciences [NCATS]
Division of Preclinical Innovation [DPI]
U.S. Environmental Protection Agency [EPA]
National Institutes of Environmental Health Sciences [NIEHS]
National Toxicology Program [NTP]
U.S. Food and Drug Administration [FDA]
DRD2 is the D2 subtype of the dopamine receptor, which is coupled to Gi subtype of G protein-coupled receptor. This G protein-coupled receptor inhibits adenylyl cyclase activity. The DRD2-HEK293 cell line stably expressing D2 dopamine receptor can be used for screening agonists and antagonists of interactions between D2 and its ligands. The Hek293-DRD2 cAMP assay is based on HTRF technology. It measures changes of cAMP accumulation in response to Gi coupled GPCR activation or inhibition.
Tox21 Assay Protocol Summary:
DRD2-Hek293 cells were dispensed at 600 cells/3uL/well in 1536-well white plates using a Multidrop Dispenser. After the assay plates were incubated at a 37 C/5% CO2 incubator for 24 h, 1 uL of Ro20-1724 at final concentration of 0.1 mM was transferred to the assay plate by a Flying Reagent Dispenser. Following Ro20-1724 addition, 23 nL of compound dissolved in DMSO, positive controls or DMSO only was added to the assay plates via Wako pintool station. The assay plates were incubated at room temperature for 10 min. Next, 1 uL of mixture of NKH477 (final concentration at 200 nM) and quinpirole (final concentration at 12 nM) was added into the plates. After the assay plates were incubated at room temperature for an additional 30 min, 2.5 ul/well of cAMP-d2 and 2.5 ul/well of anti-cAMP-cryptate were added respectively into the assay plates using a Flying Reagent Dispenser. The plates were incubated at room temperature for 1 h. The fluorescence intensity in the plates was measured at 340 nm excitation and 665 & 620 nm emission by an Envision plate reader.
With `CS(=O)(=O)O` the “activity change, negative = inhibition” value was 8.28% (inactive). `C[C@H]1C[C@@H](O)CC(C)(C)C1` was tested, and the “activity change, negative = inhibition” value was 11% (inactive). For `NC(=O)c1ccc(N)cc1`, the “activity change, negative = inhibition” value was 10% (inactive). For `CC(=O)c1sc(C)nc1C`, the “activity change, negative = inhibition” value was 5.75% (inactive). `OCCCC1CCCCC1` was tested, and the “activity change, negative = inhibition” value was -10.8% (inactive). `O=C(O)CNC(=O)c1ccccc1I` was tested, and the “activity change, negative = inhibition” value was -2.2% [at 42.5 µM] (inactive). `C=C(C)C(=O)OCCOCCOCCOC(=O)C(=C)C` was tested, and the Potency was “inactive”. `O=S(=O)(O)c1cccc2ccccc12` was tested, and the “activity change, negative = inhibition” value was 0.15% (inactive). In the case of `c1cc(C(c2ccc(OCC3CO3)cc2)C(c2ccc(OCC3CO3)cc2)c2ccc(OCC3CO3)cc2)ccc1OCC1CO1` (stereo not given), the Potency is reported as “inactive”. With `O=C(O)CSCC(=O)NC1CCSC1=O` (stereo not given) the “activity change, negative = inhibition” value was 8.18% [at 42.5 µM] (inactive). In the case of `O=C1CCCCC1`, the Potency is reported as “inactive”. In the case of `CCN(CC)C(=O)C1CN2CCc3cc(OC)c(OC)cc3C2CC1OC(C)=O` (stereo not given), the “activity change, negative = inhibition” value is reported as -15.1% [at 42.5 µM] (inactive). `O=C(O)/C=C/c1ccc(Cn2ccnc2)cc1` was tested, and the “activity change, negative = inhibition” value was 13.5% [at 42.5 µM] (inactive). For `CCCCCCCO`, the “activity change, negative = inhibition” value was 3.25% (inactive). `Cc1nc(C)c(C)nc1C` was tested, and the “activity change, negative = inhibition” value was 12.8% (inactive). In the case of `CCN(CC)c1ccc2c(C)cc(=O)oc2c1`, the Potency is reported as “inactive”. With `CC(C(=O)O)c1cccc(C(=O)c2ccccc2)c1` (stereo not given) the Potency was “inactive”. With `CNCCS(=O)(=O)O` the “activity change, negative = inhibition” value was -0.122% (inactive). For `COC(=O)Cc1cccc2ccccc12`, the “activity change, negative = inhibition” value was -3.77% (inactive). For `CCCCOC(O)CC` (stereo not given), the “activity change, negative = inhibition” value was -10.1% (inactive). `Nc1c(Br)cc([N+](=O)[O-])cc1Br` was tested, and the “activity change, negative = inhibition” value was -0.12% (inactive). `O=C1Nc2ccccc2C1(c1ccc(O)cc1)c1ccc(O)cc1` was tested, and the Potency was “inactive”. With `CC1=CCC(C(C)C)=CC1` the “activity change, negative = inhibition” value was -0.948% (inactive). For `CC(CCC(=O)O)C(=O)O` (stereo not given), the “activity change, negative = inhibition” value was -2.48% (inactive). With `CCCCCCCCCCCCCCC(=O)O` the “activity change, negative = inhibition” value was 4.02% (inactive). For `C1CCCNCCC1`, the “activity change, negative = inhibition” value was -0.419% (inactive). With `CCOC(OCC)C(=O)c1ccccc1` the “activity change, negative = inhibition” value was 0.303% (inactive). `O=C(O[C@@H]1Cc2c(O)cc(O)cc2O[C@@H]1c1cc(O)c(O)c(O)c1)c1cc(O)c(O)c(O)c1` was tested, and the “activity change, negative = inhibition” value was 12.3% (inactive). With `CCCCCCCCCC/C=C/C#N` the “activity change, negative = inhibition” value was 5.54% (inactive). With `CC(C)(C)NC[C@H](O)COc1nsnc1N1CCOCC1` the Potency was “inactive”. With `Cc1ccc(S(=O)(=O)NC(=O)NC2CCCC2)cc1` the “activity change, negative = inhibition” value was -0.296% [at 42.5 µM] (inactive). For `CCCCCCCCCCCCCCCC[N+](C)(C)CC`, the Potency was “inactive”. For `CO[C@@]1(NC(=O)CSC[C@@H](N)C(=O)O)C(=O)N2C(C(=O)O)=C(CSc3nnnn3C)CS[C@@H]21`, the “activity change, negative = inhibition” value was -1.24% [at 42.5 µM] (inactive). With `C[Si](C)O[Si](C)C` the “activity change, negative = inhibition” value was 5.1% (inactive). With `CC1CC(O)CC(C)(C)C1` (stereo not given) the “activity change, negative = inhibition” value was 10.2% (inactive). For `CC(C)=C1CC[C@@H](C)CC1=O`, the “activity change, negative = inhibition” value was -5.56% (inactive). `CC(C)C(=O)Nc1cccc(C2CN3CCSC3=N2)c1` (stereo not given) was tested, and the “activity change, negative = inhibition” value was 0.0395% [at 42.5 µM] (inactive). With `COc1cc(C(=O)N2CCCCCCC2)cc(OC)c1OC` the “activity change, negative = inhibition” value was -0.878% [at 42.5 µM] (inactive). `CCSC(=O)N(CC(C)C)CC(C)C` was tested, and the “activity change, negative = inhibition” value was 0.357% (inactive). In the case of `CCCN[C@H]1CCc2nc(N)sc2C1`, the Potency is reported as “inactive”.
